Records with an inconclusive call do not appear. Entries that show only a call come without a potency. Unmarked numbers belong to inactive results. The source made the active and inactive calls. Unless noted, calls follow the shape of the dose curve; as a rule, active = well fitted curve in the direction sought with a large enough effect in the repeat runs; inconclusive = weak or mixed curves; inactive = no such curve, though single readings can be large; an effect the other way counts as inactive or inconclusive.
Key:
[1] = biological target: Retinoic acid receptor RXR-alpha (Homo sapiens) (UniProt P19793); test: qHTS assay to identify small molecule agonists of the RXR signaling pathway (AID 1159527; calls by dose curve; also: nearly all actives have a fitted effect of over 35% in size; also: potency is read from the fitted curve at half-maximal effect); conditions: HEK293T RXRa-UAS-bla, beta-lactamase ratio, 16 h; series mostly up to 76.8 µM
Outline: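 Agonist mode; 9-cis retinoic acid positive control. HEK 293T UAS-bla reporter cells, 2% charcoal-stripped FBS, 16 hr compound exposure at 37 C/5% CO2. LiveBLAzer B/G FRET substrate 2 hr RT; ex 405, em 460/530 nm.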

[2] = qHTS assay to identify small molecule agonists of the RXR signaling pathway - cell viability counter screen (AID 1159529); conditions: RXR-alpha-bla HEK293T viability, CellTiter-Glo, 16 h; series mostly up to 76.8 µM; also: nearly all actives have a fitted effect of over 50% in size
Outline: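 Luminescence from CellTiter-Glo (30 min, RT) measured viability in the same wells as the beta-lactamase reporter readout. Cells: GeneBLAzer RXR-alpha HEK 293T, 2% charcoal-stripped FBS. Compound exposure 16 hr, 37 C.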

[3] = qHTS assay to identify small molecule antagonists of the retinoid acid receptor (RAR) signaling pathway - cell viability counter screen (AID 1159551); conditions: C3RL4 cells viability, ATP luminescence (CellTiter-Glo), 6 h; series mostly up to 92.4 µM; also: nearly all actives have a fitted effect of over 35% in size
Outline: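 Luminescent ATP quantitation (CellTiter-Glo) gave cell viability in C3RL4 cells exposed to test chemicals for 6 h at 37 C alongside 1 uM final retinol.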

[4] = qHTS assay to identify small molecule antagonists of the estrogen related receptor (ERR) signaling pathway from Tox21 library - cell viability counter screen (AID 1224834); conditions: ERR reporter cells viability, CellTiter-Fluor, 17.5 h; series mostly up to 92.4 µM; also: nearly all actives have a fitted effect of over 30% in size
Outline: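 Fluorescence from CellTiter-Fluor gives the viability read-out, taken 30 min after reagent addition. Before that, ERR cells seeded 6 h earlier were incubated with compounds for 17.5 h at 37 C.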

[5] = biological target: Luciferin 4-monooxygenase (Photinus pyralis) (UniProt P08659); test: qHTS assay to identify small molecule inhibitors of firefly luciferase (AID 1224835); also: nearly all actives have a fitted effect of over 25% in size; also: potency is read from the fitted curve at half-maximal effect; conditions: purified P. pyralis luciferase, luminescence inhibition; series mostly up to 115 µM
Outline: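 Biochemical qHTS: compounds run as interplate titrations against purified firefly enzyme, with D-luciferin and ATP each at its KM concentration. Light output recorded by CCD imaging.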

[6] = qHTS assay to identify small molecule agonists of the constitutive androstane receptor (CAR) signaling pathway - cell viability counter screen (AID 1224836); conditions: HepG2-CYP2B6-hCAR viability, CellTiter-Fluor, 23 h, PK11195 added to every well; series mostly up to 92.4 µM; also: nearly all actives have a fitted effect of over 45% in size
Outline: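 Viability read-out: CellTiter-Fluor fluorescence after 23 h compound exposure at 37 C/5% CO2 in double-stable HepG2-CYP2B6-hCAR cells, with PK11195 present at 0.75 uM final; compounds tested in 15-point titration.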

[7] = qHTS assay to identify small molecule antagonists of the constitutive androstane receptor (CAR) signaling pathway - cell viability counter screen (AID 1224837); conditions: HepG2-CYP2B6-hCAR viability, CellTiter-Fluor, 23 h, co-treated with 50 nM CITCO; series mostly up to 92.4 µM; also: nearly all actives have a fitted effect of over 45% in size
Outline: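 HepG2-CYP2B6-hCAR cells, 2500/well, 4 hr pre-incubation; compound titration, 15 conc.; CITCO 50 nM final; 23 hr, 37 C/5% CO2; CellTiter-Fluor, fluorescence intensity.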

[8] = biological target: Nuclear receptor subfamily 1 group I member 3 (Homo sapiens) (UniProt Q14994); test: qHTS assay to identify small molecule antagonists of the constitutive androstane receptor (CAR) signaling pathway (AID 1224838); conditions: HepG2-CYP2B6-hCAR luciferase, CITCO-stimulated, 24 h; series mostly up to 92.4 µM;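 also: HepG2 cells stably expressing hCAR with CYP2B6 luciferase reporter stimulated by CITCO; nearly all actives have a fitted effect of over 40% in size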
Outline: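 HepG2-CYP2B6-hCAR cells; 4 h pre-incubation; cpd (15 conc) + CITCO 50 nM final; 24 h, 37 C/5% CO2; ONE-Glo, luminescence.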

[9] = biological target: Nuclear receptor subfamily 1 group I member 3 (Homo sapiens) (UniProt Q14994); test: qHTS assay to identify small molecule agonists of the constitutive androstane receptor (CAR) signaling pathway (AID 1224839); conditions: HepG2 hCAR CYP2B6-luciferase, agonist mode, 24 h; series mostly up to 92.4 µM;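 also: HepG2 cells stably carrying human CAR and a CYP2B6 luciferase reporter; nearly all actives have a fitted effect of over 15% in size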
Outline: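 Luminescence read-out (ONE-Glo, 30 min, room temperature) from double-stable HepG2-CYP2B6-hCAR cells exposed 24 h to 15-point compound series in presence of 0.75 uM PK11195 final.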

[10] = qHTS assay to identify small molecule antagonists of the estrogen related receptor signaling pathway with the pleiotropic PPARgamma coactivator (PGC) from Tox21 10K library - cell viability counter screen (AID 1224840; active = well fitted cell-killing curve with a large enough effect in the repeat runs, not every such curve was filed as active; also: nearly all actives have a fitted effect of over 40% in size); conditions: PGC/ERR reporter cells viability, CellTiter-Fluor, 17.5 h; series mostly up to 92.4 µM
Outline: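 PGC/ERR cells, 2,000/well; 6 h pre-incubation 37 C/5% CO2; cpd in DMSO via pin tool; 17.5 h 37 C; CellTiter-Fluor, 30 min; fluorescence.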

[11] = qHTS assay to identify small molecule agonists of the estrogen related receptor signaling pathway with the pleiotropic PPARgamma coactivator (PGC) from Tox21 10K library (AID 1224842); conditions: PGC/ERR reporter cell line, luciferase ONE-Glo, 18 h; series mostly up to 92.4 µM; also: nearly all actives have a fitted effect of over 15% in size
Outline: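 PGC/ERR reporter cell line, 2,000 cells per well, incubated 6 h at 37 C before 23 nL compound in DMSO was added. After 18 h at 37 C, One-Glo luminescence read following 30 min at room temperature.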

[12] = qHTS assay to identify small molecule antagonists of the estrogen related receptor signaling pathway with the pleiotropic PPARgamma coactivator (PGC) from Tox21 10K library (AID 1224841; call rule not given here; also: actives are mostly falling curves and most rising ones were filed inactive; nearly all actives have a fitted effect of over 50% in size); conditions: PGC/ERR reporter cell line, ONE-Glo luciferase, 18 h; series mostly up to 92.4 µM
Outline: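 PGC/ERR cell line, 2,000 cells/well; 6 h pre-incubation 37 C/5% CO2; compounds (DMSO) pinned in; 18 h, 37 C; One-Glo, 30 min RT; luminescence.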

Retinoic acid receptor RXR-alpha (Homo sapiens), sequence (P19793 whole entry, looked up): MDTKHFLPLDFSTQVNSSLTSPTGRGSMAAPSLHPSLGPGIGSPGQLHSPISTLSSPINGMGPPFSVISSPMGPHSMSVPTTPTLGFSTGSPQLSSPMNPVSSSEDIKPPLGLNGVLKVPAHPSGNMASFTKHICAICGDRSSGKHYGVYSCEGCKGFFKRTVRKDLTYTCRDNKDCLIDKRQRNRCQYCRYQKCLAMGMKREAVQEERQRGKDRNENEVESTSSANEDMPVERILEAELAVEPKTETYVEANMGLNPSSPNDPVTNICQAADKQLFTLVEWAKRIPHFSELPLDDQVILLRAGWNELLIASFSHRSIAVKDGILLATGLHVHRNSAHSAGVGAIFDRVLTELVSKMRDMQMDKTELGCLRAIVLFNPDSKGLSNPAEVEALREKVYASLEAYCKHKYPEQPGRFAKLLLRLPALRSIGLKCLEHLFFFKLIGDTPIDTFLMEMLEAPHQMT
Luciferin 4-monooxygenase (Photinus pyralis), sequence (P08659 whole entry, looked up): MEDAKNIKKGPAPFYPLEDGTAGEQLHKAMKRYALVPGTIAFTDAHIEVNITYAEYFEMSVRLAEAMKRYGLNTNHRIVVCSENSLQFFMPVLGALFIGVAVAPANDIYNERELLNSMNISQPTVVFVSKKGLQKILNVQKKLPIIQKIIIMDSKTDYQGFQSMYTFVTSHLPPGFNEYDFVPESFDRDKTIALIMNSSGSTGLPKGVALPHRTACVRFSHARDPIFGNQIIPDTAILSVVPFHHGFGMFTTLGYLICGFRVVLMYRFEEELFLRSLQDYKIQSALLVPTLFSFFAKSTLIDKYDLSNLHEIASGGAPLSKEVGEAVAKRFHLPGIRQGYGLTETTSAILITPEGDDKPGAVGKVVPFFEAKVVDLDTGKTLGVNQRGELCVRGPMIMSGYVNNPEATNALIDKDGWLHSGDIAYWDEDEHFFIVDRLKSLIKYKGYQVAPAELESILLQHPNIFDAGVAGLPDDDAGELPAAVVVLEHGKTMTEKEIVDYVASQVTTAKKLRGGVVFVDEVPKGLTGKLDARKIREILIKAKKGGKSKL
Nuclear receptor subfamily 1 group I member 3 (Homo sapiens), sequence (Q14994 whole entry, looked up): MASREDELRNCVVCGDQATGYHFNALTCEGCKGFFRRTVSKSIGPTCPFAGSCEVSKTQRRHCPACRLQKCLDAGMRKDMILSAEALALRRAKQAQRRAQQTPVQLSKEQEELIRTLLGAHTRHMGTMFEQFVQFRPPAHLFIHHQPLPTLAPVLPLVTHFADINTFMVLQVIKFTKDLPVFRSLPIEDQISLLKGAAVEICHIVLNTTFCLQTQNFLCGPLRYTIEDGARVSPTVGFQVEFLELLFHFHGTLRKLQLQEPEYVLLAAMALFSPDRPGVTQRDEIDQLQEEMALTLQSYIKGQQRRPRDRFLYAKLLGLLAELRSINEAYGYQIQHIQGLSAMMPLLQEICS

| Compound | Potency [1] | outcome [2] | outcome [3] | Potency [4] | Potency [5] | Potency [6] | Potency [7] | outcome [8] | Potency [9] | outcome [10] | outcome [11] | Potency [12] |
| --- | --- | --- | --- | --- | --- | --- | --- | --- | --- | --- | --- | --- |
| C[Si](C)(C)C | inactive | inactive | inactive | inactive | inactive | inactive | inactive | inactive | inactive | inactive | inactive | – |
| CCCOC(OCCC)OCCC | inactive | inactive | inactive | inactive | inactive | inactive | inactive | inactive | inactive | inactive | – | inactive |
| Nc1ncnc(Nc2ccccc2)n1 | inactive | inactive | inactive | inactive | inactive | inactive | inactive | inactive | – | inactive | – | – |
| C=C(C)C(=O)OCCN(CC)CC | inactive | inactive | inactive | inactive | inactive | inactive | – | inactive | inactive | – | – | – |
| CC[C@H](C)C(=O)O[C@H]1C[C@H](O)C=C2C=C[C@H](C)[C@H](CC[C@@H](O)C[C@@H](O)CC(=O)O)[C@H]21 | inactive | inactive | inactive | inactive | inactive | inactive | inactive | – | – | inactive | – | – |
| CCCCC(CC)COCCO (stereo not given) | inactive | inactive | inactive | inactive | inactive | inactive | – | inactive | inactive | inactive | – | – |
| CO[C@@H]1[C@@H](OC(N)=O)[C@@H](O)[C@H](Oc2ccc3c(O)c(NC(=O)c4ccc(O)c(CC=C(C)C)c4)c(=O)oc3c2C)OC1(C)C | inactive | inactive | inactive | inactive | inactive | inactive | inactive | inactive | inactive | inactive | inactive | inactive |
| O=C(O)c1ccc(Cl)cc1Cl | inactive | inactive | inactive | inactive | inactive | inactive | – | – | – | inactive | – | – |
| Cc1ccccc1OCC(O)CO (stereo not given) | inactive | inactive | inactive | inactive | inactive | inactive | – | inactive | inactive | inactive | inactive | – |
| COC(=O)CCCCCCCC(=O)OC | inactive | inactive | inactive | – | inactive | inactive | – | inactive | inactive | inactive | inactive | inactive |
| C=C(C)C1CCC(C)(O)CC1 (stereo not given) | inactive | inactive | inactive | inactive | inactive | inactive | – | inactive | inactive | inactive | – | – |
| CC(CO)c1ccccc1 (stereo not given) | inactive | inactive | inactive | – | inactive | inactive | inactive | inactive | inactive | inactive | – | – |
| O=C1O[C@@H]2[C@@H](O)[C@H](O)O[C@@H]2[C@H]1O | inactive | inactive | inactive | inactive | inactive | inactive | – | inactive | inactive | – | inactive | inactive |
| ClCCCl | inactive | inactive | inactive | inactive | inactive | inactive | – | inactive | inactive | inactive | inactive | – |
| COCCOCCOCCOCCO | inactive | inactive | inactive | – | inactive | inactive | inactive | inactive | inactive | inactive | – | – |
| CC(C)CCCCOC(=O)c1ccccc1C(=O)OCCCCC(C)C | inactive | inactive | inactive | – | inactive | inactive | – | inactive | inactive | inactive | – | inactive |
| O=S(=O)(O)CCN1CCN(CCO)CC1 | inactive | inactive | inactive | – | inactive | inactive | inactive | inactive | inactive | – | – | inactive |
| OCCC(F)(F)C(F)(F)C(F)(F)C(F)(F)C(F)(F)C(F)(F)C(F)(F)C(F)(F)F | inactive | inactive | inactive | – | inactive | inactive | inactive | inactive | inactive | inactive | – | inactive |
| O=C(CCN1CCN(CCO)CC1)N1c2ccccc2Sc2ccc(C(F)(F)F)cc21 | inactive | inactive | inactive | – | inactive | inactive | inactive | inactive | inactive | inactive | – | – |
| CCC(C=O)CC | inactive | inactive | inactive | – | inactive | inactive | inactive | inactive | inactive | – | – | inactive |
| O=S(=O)(O)c1cc(O)c2ccc(Nc3ccccc3)cc2c1 | inactive | inactive | inactive | – | 17.8 µM (active) | inactive | inactive | inactive | inactive | inactive | – | – |
| O=C(O)C(=O)Cc1ccccc1 | inactive | inactive | inactive | inactive | inactive | inactive | – | inactive | inactive | inactive | – | – |
| C=C(C)C(=O)OCc1ccccc1 | inactive | inactive | inactive | inactive | inactive | inactive | – | inactive | inactive | inactive | – | inactive |
| On1nnc2ccccc21 | 4.9 µM (active) | inactive | inactive | – | inactive | inactive | – | inactive | inactive | – | inactive | inactive |
| COc1cc(NS(=O)(=O)c2ccc(N)cc2)nc(OC)n1 | inactive | inactive | inactive | inactive | inactive | inactive | – | inactive | inactive | inactive | – | inactive |
